According to PubChem BioAssay AID2796 (The Scripps Research Institute Molecular Screening Center, 2010):
Out of some 320,000 compounds screened, about 8,000 (2.5%) were called active. The sample holds actives, similar compounds and a random draw of the others, so the mix is not that of the screen. No stated cut-off is given here; in the data, active means activation above about 47%; inactive means the rest.

target: Aryl hydrocarbon receptor (Homo sapiens) (UniProt P35869); test: AHR activators, primary screen, cell-based, luminescence, luciferase reporter, human (AID 2796); conditions: AHR-responsive luciferase reporter cells, at 5 µM, stronger effect = higher value;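 further: 0% = vehicle wells and 100% = reference agonist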
Sequence (P35869 whole entry, looked up): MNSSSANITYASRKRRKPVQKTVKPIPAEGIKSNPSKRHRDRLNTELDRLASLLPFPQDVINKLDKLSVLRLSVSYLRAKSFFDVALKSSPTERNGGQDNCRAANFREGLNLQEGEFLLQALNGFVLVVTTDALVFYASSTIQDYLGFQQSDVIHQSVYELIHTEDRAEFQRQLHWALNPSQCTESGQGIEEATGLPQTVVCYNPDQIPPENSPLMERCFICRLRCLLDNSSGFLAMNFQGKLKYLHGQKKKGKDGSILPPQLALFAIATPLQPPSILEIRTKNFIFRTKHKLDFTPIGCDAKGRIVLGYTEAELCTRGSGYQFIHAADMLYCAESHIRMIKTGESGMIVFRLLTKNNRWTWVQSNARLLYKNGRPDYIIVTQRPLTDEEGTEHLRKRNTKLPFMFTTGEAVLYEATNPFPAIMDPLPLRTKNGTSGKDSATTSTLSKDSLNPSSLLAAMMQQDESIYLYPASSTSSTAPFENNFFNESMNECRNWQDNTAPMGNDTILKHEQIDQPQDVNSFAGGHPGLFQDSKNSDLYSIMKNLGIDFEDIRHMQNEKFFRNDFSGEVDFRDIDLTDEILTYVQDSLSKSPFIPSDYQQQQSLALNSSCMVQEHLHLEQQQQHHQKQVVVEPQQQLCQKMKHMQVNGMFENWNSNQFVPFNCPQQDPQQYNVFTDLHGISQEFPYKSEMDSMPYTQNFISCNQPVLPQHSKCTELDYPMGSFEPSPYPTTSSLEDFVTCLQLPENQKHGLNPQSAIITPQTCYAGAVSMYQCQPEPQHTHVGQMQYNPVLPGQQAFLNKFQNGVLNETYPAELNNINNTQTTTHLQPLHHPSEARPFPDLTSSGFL

SMILES	activation
Cc1ccc(S(=O)(=O)CCC(=O)OCC(=O)NCCc2ccc(S(N)(=O)=O)cc2)cc1	-0.33% (inactive)
CC(=O)c1cc(NC(=O)c2ccccc2)c(=O)oc1/C=C/N(C)C	60.3% (active)
CC(C)(C)n1nc(Cc2cccc3ccccc23)c(C#N)c1N	51.2% (active)
Cc1cccc(C)c1NC(=O)CNC(=O)Cc1ccc(Br)cc1	5.24% (inactive)
O=C(c1cncc(Br)c1)N1CCN(c2ccc([N+](=O)[O-])cc2)CC1	52.5% (active)
CCCNC(=O)C(=O)Nc1cc2c3c(c1)CCC(=O)N3CCC2	28.5% (inactive)
CCNC(=O)c1cnn(-c2ccccc2)c1-c1ccccc1	0.69% (inactive)
CC(Sc1sc(=S)sc1SC(C)C(=O)O)C(=O)O (centres undefined)	4.16% (inactive)
[O-][N+]12CCCCC1CCCC2CO (centres undefined)	-0.51% (inactive)
CC(C)c1ccccc1OCC(O)CN(CC(O)COc1cccc2ccccc12)C(C)C (centres undefined)	5.3% (inactive)
COc1ccccc1Oc1ccc(N/C=C2/CCCC2=O)cc1	0.2% (inactive)
Cc1nc2sc(C(=O)c3ccccc3)c(N)c2c2c1CCCC2	85.3% (active)
CC(NC(=O)COC(=O)c1ccc(Cl)cc1O)c1ccc(F)cc1 (centres undefined)	3.35% (inactive)
COc1ccc(CN2CN(C3CCCC3)CSC2=S)cc1	-1.37% (inactive)
O=C(CSc1nccc(=O)[nH]1)Nc1ccc(N2CCOCC2)c(Cl)c1	0.92% (inactive)
N#Cc1ccc(OCCN2C(=O)NC3(CCSC3)C2=O)cc1 (centres undefined)	-2.11% (inactive)
Cc1cc(NS(=O)(=O)c2ccc(NC(=S)NC(=O)c3ccc(F)cc3Cl)cc2)no1	17.3% (inactive)
O=C(Nc1ccncc1)c1cc2ccccc2o1	0.11% (inactive)
CN(C)c1ccnc(Nc2ccc(F)cc2)c1C#N	10.8% (inactive)
N#C/C(=C(/O)Cc1cccc2ccccc12)c1nc2ccccc2s1	9.95% (inactive)
Cc1csc(=Nc2ccccc2)n1CCO	4.51% (inactive)
COc1cccc(OC)c1C(=O)Nc1sc2c(c1C(N)=O)CCCC2	49.1% (active)
C/C(=N\Nc1nc(N2CCOCC2)nc(N2CCOCC2)n1)c1ccc([N+](=O)[O-])cc1	0.4% (inactive)
Cc1cc(/C=C2/NC(=O)NC2=O)c(C)n1-c1cccnc1	26.3% (inactive)

SMILES	activation
COc1ccc([N+](=O)[O-])cc1-c1nc2ccccc2nc1-c1ccccc1	3.27% (inactive)
CC1CCN(Cc2nc(-c3ccc(Cl)cc3)no2)CC1	-0.15% (inactive)
Fc1ccc(/C=N/Nc2nc(-c3cccnc3)nc3ccccc23)cc1	69.7% (active)
Cc1cc(C)n(CC(O)CN(c2ccccc2)S(=O)(=O)c2ccc3ccccc3c2)n1 (centres undefined)	2.73% (inactive)
COc1ccccc1CNC(=O)c1ccc(CS(=O)(=O)c2ccccc2)o1	-0.56% (inactive)
O=C(CN1C(=O)NC(Cc2c[nH]c3ccccc23)C1=O)Nc1ccccc1C(F)(F)F (centres undefined)	-0.64% (inactive)
COc1ccc(Cl)cc1C(=O)Nc1ccc(N(C)C(C)=O)cc1	81.3% (active)
N#Cc1ccccc1NC(=O)c1ccc2c(c1)OCO2	32.1% (inactive)
CC(Oc1cccc(NC(=O)c2cccs2)c1)C(=O)c1ccccc1 (centres undefined)	5.22% (inactive)
Cc1cc(N2CCOCC2)nc(-c2ccc(Br)cc2)n1	86.8% (active)
COc1cccc(CC(=O)Nc2ccc(-c3csc(C)n3)cc2)c1	-4.95% (inactive)
COCc1cc(C)nc(SCC(=O)Nc2cccc(C)c2)c1C#N	2.83% (inactive)
Cc1nn(C)c(C)c1Sc1ccccc1N	2.57% (inactive)
CC1CCc2c(c3ccccc3[nH]c2=O)O1 (centres undefined)	45.7% (inactive)
COc1ccccc1-c1cnn2c(N3CCOCC3)cc(C)nc12	34.4% (inactive)
COc1ccc2sc(-c3ccc(N(C)C)cc3)c(C#CCO)c2c1	64.8% (active)
COCc1nnc(NC(=O)c2ccc3c(c2)OCO3)s1	50% (active)
CCOC(=O)c1ccc(NC(=O)c2cc(=O)[nH]c3ccccc23)cc1	-0.98% (inactive)
O=C(c1ccc(N2CCOCC2)c([N+](=O)[O-])c1)N1CCN(S(=O)(=O)c2cccs2)CC1	-4.2% (inactive)
Cc1c(CN2CC[C@@H](N3CCN(c4ccccn4)CC3)[C@H](O)C2)[nH]c2ccc(F)cc12	2.27% (inactive)
Cc1sc2ncnc(Sc3nc4ccccc4s3)c2c1C	47.2% (active)
Cn1c(=O)c2c(nc(N3CCOCC3)n2CCNC2=NCCC2)n(C)c1=O	-1.68% (inactive)
CCCC(=O)Nc1nnc(CC(=O)OCC)s1	3.91% (inactive)
O=[N+]([O-])c1cc(S(=O)(=O)NCCc2ccccn2)ccc1Cl	-0.28% (inactive)

SMILES	activation
Cc1ccc(-n2c(SCC(=O)NCCC3=CCCCC3)nc3n[nH]c(C)c3c2=N)cc1Cl	24.8% (inactive)
COC(=O)c1ccc(C(NC(=O)OCc2ccccc2)/C(C)=C/[C@@H](C)C(=O)NCc2ccc(OC)c(OC)c2)cc1 (some centres undefined)	6.4% (inactive)
NC(=O)N/N=C\c1cccs1	-0.87% (inactive)
COc1ccc2c(c1)c(C(=O)N/N=C/c1cccs1)c(C)n2C	72.6% (active)
OC(COc1ccc(CN2CCSCC2)cc1)CN1CCCCC1 (centres undefined)	-1.38% (inactive)
COc1ccccc1CN1CC(C(=O)NCCc2cn[nH]c2)CCC1=O (centres undefined)	2.31% (inactive)
Cc1nonc1NC(=O)c1oc2ccccc2c1C	12.5% (inactive)
COc1ccc(C2NC(=O)c3ccccc3N2)cc1 (centres undefined)	102% (active)
CCN1/C(=C/C(=S)Nc2ccccc2)Sc2ccccc21	60.2% (active)
CCOC(=O)C1(S(=O)(=O)c2ccc(Cl)cc2)CCN(Cc2ccccc2)CC1	0.91% (inactive)
CSc1ncccc1C(=O)Nc1nc2ccc(F)cc2s1	79.2% (active)
CCC(c1nnnn1C1CCCC1)N(Cc1cccs1)Cc1cc2cccc(C)c2[nH]c1=O (centres undefined)	54.6% (active)
CCn1c2ccccc2c2cc(NC(=S)N3CCOCC3)ccc21	46% (inactive)
CN(CC(=O)Nc1ccc(Cl)cc1)C(=O)c1ccc(COc2ccccc2)cc1	0.65% (inactive)
CSc1nc(C)nc2c1c(=O)n(C)c(=O)n2C	7.77% (inactive)
COc1ccc(N2CCN(C(=O)Cn3cnc4sc(C)c(S(=O)(=O)N5CCOCC5)c4c3=O)CC2)cc1	-4.91% (inactive)
COc1cccc(C(=O)Nc2nnc(S(=O)(=O)N3CCCCC3)s2)c1	9.59% (inactive)
C=CCNc1ncnc2ccc(Br)cc12	0.32% (inactive)
O=C(COC(=O)c1ccco1)Nc1ccc(Cl)cn1	10.9% (inactive)
CCOC(=O)C1=C(COC(=O)[C@H](C)NS(=O)(=O)c2ccccc2F)NC(=O)NC1C (some centres undefined)	-0.94% (inactive)
COc1cc(C=NNC(=O)c2cccnc2)ccc1OC(=O)c1ccccc1F	7.39% (inactive)
O=C(COc1ccc([N+](=O)[O-])cc1)Nc1cccc(C(=O)Nc2ccccc2C(=O)O)c1	-3.04% (inactive)
CN(CC(=O)NCCc1ccc(S(N)(=O)=O)cc1)CC(=O)Nc1ccc(F)c(F)c1F	1.42% (inactive)
CCCCCCSc1ccc(-c2nc3ccc(Cl)cn3c2NCc2ccccc2)cc1	1.54% (inactive)

SMILES	activation
COCC(C)n1c(C)cc(C(=O)CSc2cc(C)c3ccccc3n2)c1C (centres undefined)	43.7% (inactive)
O=C(CC1Nc2ccccc2NC1=O)Nc1ccccc1NC(=O)CC1Nc2ccccc2NC1=O (centres undefined)	47.5% (active)
Cc1cccc(N=C2SC(C)CN2C(=O)CN2C(=O)NC3(CCCC3)C2=O)c1 (centres undefined)	2.39% (inactive)
O=C(NN=Cc1ccc(N2CCOCC2)cc1)c1cc2ccccc2cc1O	11.3% (inactive)
Cc1cs/c(=N\N=C\c2ccc(O)cc2)n1Cc1ccco1	59.4% (active)
Cc1cc(/C=C(/C#N)C(=O)Nc2ccc(Cl)cc2)c(C)n1-c1cccnc1	76% (active)
Cc1ccc(C(=O)NNC(=O)c2cc3cc4ccccc4nc3s2)cc1	64% (active)
C=CCN1C2CCCC1CC(NC(=S)Nc1cccc(OC)c1)C2 (centres undefined)	-0.24% (inactive)
S=c1[nH]nc(-c2cc(-c3ccsc3)n[nH]2)n1-c1ccccc1	84% (active)
C=CCn1c(SCC(=O)Nc2ccc(NC(C)=O)cc2)nc2sc(C)c(C)c2c1=O	0.33% (inactive)
COc1ccc(C(=O)NC(=S)Nc2ccccc2N2CCN(S(C)(=O)=O)CC2)cc1OC	0.97% (inactive)
Cc1ccc(N2C(=O)N3[C@@H]4c5ccccc5OC[C@@H]4[C@@H](c4ccccc4)[C@@]3(C)C2=O)cc1	0.11% (inactive)
COc1ccc(CC(=O)Nc2nc(-c3ccc(F)c(F)c3)cs2)cc1OC	-6.95% (inactive)
COc1cc(NC(=O)CSc2ccc(-c3cccnc3)nn2)cc(OC)c1	44.9% (inactive)
O=C(CN1C(=O)NC2(CCOc3ccccc32)C1=O)NCc1ccc(F)cc1 (centres undefined)	0.77% (inactive)
COc1ccc(S(=O)(=O)N2CCC(C(=O)N3CCCC3)CC2)cc1C	-0.5% (inactive)
CCCNC(=O)N1CCC(c2ccc3c(c2)OCO3)CC1	1.31% (inactive)
CCOC(=O)c1[nH]c2ccc(OC)cc2c1NC(=O)CCN1CCN(Cc2ccccc2)CC1	4.33% (inactive)
O=C(NNc1cc(Cl)cc(Cl)c1)c1c(F)cccc1Cl	10.2% (inactive)
OCc1ccc(-c2ccccc2)c(-c2ccccc2)c1	-2.37% (inactive)
Cc1ccc(CNCc2ccc3c(c2)OCO3)c(C)c1	2.41% (inactive)
Cc1c(C(=O)OCC(=O)N2CCCC2=O)oc2ccccc12	1.38% (inactive)
